Test results published in PubChem BioAssay (Tox21).
Several values for one entry are separate records, joined by “and”; a condition that tells them apart may be missing. Equal values may be shown once. Results filed as inconclusive are left out. A call without a number means that no potency is given here. Where a structure was tested more than once in an assay, its records may differ in their call. Activity calls are given as the source filed them. Unless noted, calls follow the shape of the dose curve; as a rule, active = well fitted curve in the direction sought with a large enough effect in the repeat runs; inconclusive = weak or mixed curves; inactive = no such curve, though single readings can be large; an effect the other way counts as inactive or inconclusive. Residues, ends and D or L forms follow the SMILES beside them.

Experiments:
[1] = qHTS assay to identify small molecule antagonists of the estrogen related receptor (ERR) signaling pathway from Tox21 library - cell viability counter screen (AID 1224834); also: nearly all actives have a fitted effect of over 30% in size; also: potency is read from the fitted curve at half-maximal effect
How it was run: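 Cytotoxicity of test substances is gauged in the same ERR cells used for the antagonist screen, after 17.5 h of compound treatment at 37 C, by CellTiter-Fluor fluorescence measured after 30 min.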

[2] = target: Luciferin 4-monooxygenase (Photinus pyralis) (UniProt P08659); assay: qHTS assay to identify small molecule inhibitors of firefly luciferase (AID 1224835); also: nearly all actives have a fitted effect of over 25% in size; also: potency is read from the fitted curve at half-maximal effect
Luciferin 4-monooxygenase (Photinus pyralis), sequence (P08659 whole entry, looked up): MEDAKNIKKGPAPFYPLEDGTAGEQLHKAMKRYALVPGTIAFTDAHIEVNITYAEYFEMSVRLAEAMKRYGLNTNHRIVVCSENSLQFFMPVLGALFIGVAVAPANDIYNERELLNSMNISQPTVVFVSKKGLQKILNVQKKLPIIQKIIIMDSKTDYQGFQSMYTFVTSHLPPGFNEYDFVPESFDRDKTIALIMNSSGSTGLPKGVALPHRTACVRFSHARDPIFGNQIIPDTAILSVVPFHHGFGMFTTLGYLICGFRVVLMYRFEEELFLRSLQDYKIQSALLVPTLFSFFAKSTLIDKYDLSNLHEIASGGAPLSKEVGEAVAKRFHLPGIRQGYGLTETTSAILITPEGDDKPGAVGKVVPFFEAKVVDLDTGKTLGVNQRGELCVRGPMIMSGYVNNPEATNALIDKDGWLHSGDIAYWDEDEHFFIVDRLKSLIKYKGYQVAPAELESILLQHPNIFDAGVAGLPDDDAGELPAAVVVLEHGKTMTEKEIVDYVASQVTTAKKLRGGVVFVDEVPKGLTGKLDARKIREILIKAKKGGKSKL
How it was run: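 Biochemical qHTS: compounds run as interplate titrations against purified firefly enzyme, with D-luciferin and ATP each at its KM concentration. Light output recorded by CCD imaging.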

[3] = qHTS assay to identify small molecule agonists of the constitutive androstane receptor (CAR) signaling pathway - cell viability counter screen (AID 1224836); also: series mostly up to about 92 µM; nearly all actives have a fitted effect of over 45% in size
How it was run: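 Fluorescence from CellTiter-Fluor indicates live cells after 23 h exposure. The human hepatoma line expresses hCAR and a CYP2B6-2.2kb reporter. Incubation medium contains 0.75 uM PK11195 (final).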

[4] = qHTS assay to identify small molecule antagonists of the constitutive androstane receptor (CAR) signaling pathway - cell viability counter screen (AID 1224837); also: series mostly up to about 92 µM; nearly all actives have a fitted effect of over 45% in size
How it was run: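 Multiplexed cytotoxicity read-out for the CAR antagonist screen: double-stable HepG2-CYP2B6-hCAR cells co-treated with 50 nM CITCO (final) and compound over 15 concentrations, incubated 23 hr, then assessed by CellTiter-Fluor fluorescence.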

[5] = target: Nuclear receptor subfamily 1 group I member 3 (Homo sapiens) (UniProt Q14994); assay: qHTS assay to identify small molecule antagonists of the constitutive androstane receptor (CAR) signaling pathway (AID 1224838); also: nearly all actives have a fitted effect of over 40% in size
Nuclear receptor subfamily 1 group I member 3 (Homo sapiens), sequence (Q14994 whole entry, looked up): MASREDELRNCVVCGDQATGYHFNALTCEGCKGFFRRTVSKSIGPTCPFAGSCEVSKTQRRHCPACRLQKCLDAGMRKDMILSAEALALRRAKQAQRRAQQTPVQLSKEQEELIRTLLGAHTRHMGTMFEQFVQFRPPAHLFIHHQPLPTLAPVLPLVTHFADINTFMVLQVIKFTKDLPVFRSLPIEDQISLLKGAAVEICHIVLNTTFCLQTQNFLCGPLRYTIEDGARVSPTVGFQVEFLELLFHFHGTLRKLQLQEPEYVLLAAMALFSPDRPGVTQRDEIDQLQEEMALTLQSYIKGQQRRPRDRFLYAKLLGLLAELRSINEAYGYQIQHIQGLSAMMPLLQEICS
How it was run: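 Compounds were titrated across 15 concentrations onto HepG2 cells double-stably expressing hCAR and a CYP2B6-2.2kb reporter, together with 50 nM CITCO (final). After 24 h at 37 C, luciferase activity was measured by luminescence.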

[6] = target: Nuclear receptor subfamily 1 group I member 3 (Homo sapiens) (UniProt Q14994); assay: qHTS assay to identify small molecule agonists of the constitutive androstane receptor (CAR) signaling pathway (AID 1224839); also: nearly all actives have a fitted effect of over 15% in size; also: potency is read from the fitted curve at half-maximal effect
How it was run: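 Stable hCAR/CYP2B6-2.2kb HepG2 line in DMEM with 10% FBS; compounds (15 concentrations) and 0.75 uM PK11195 final, 24 h at 37 C/5% CO2, then ONE-Glo luminescence after 30 min.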

[7] = qHTS assay to identify small molecule antagonists of the estrogen related receptor signaling pathway with the pleiotropic PPARgamma coactivator (PGC) from Tox21 10K library - cell viability counter screen (AID 1224840; active = well fitted cell-killing curve with a large enough effect in the repeat runs, not every such curve was filed as active; also: nearly all actives have a fitted effect of over 40% in size; also: potency is read from the fitted curve at half-maximal effect)
How it was run: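 Step one, plate 2,000 PGC/ERR cells per well; step two, incubate 6 h at 37 C/5% CO2; step three, pin-transfer compounds; step four, incubate 17.5 h; step five, add CellTiter-Fluor and read fluorescence after 30 min.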

[8] = target: Thyrotropin receptor (Homo sapiens) (UniProt P16473); assay: qHTS assay to identify small molecule agonists of the thyroid stimulating hormone receptor (TSHR) signaling pathway (AID 1224843; calls by dose curve; also: nearly all actives have a fitted effect of over 45% in size)
Thyrotropin receptor (Homo sapiens), sequence (P16473 whole entry, looked up): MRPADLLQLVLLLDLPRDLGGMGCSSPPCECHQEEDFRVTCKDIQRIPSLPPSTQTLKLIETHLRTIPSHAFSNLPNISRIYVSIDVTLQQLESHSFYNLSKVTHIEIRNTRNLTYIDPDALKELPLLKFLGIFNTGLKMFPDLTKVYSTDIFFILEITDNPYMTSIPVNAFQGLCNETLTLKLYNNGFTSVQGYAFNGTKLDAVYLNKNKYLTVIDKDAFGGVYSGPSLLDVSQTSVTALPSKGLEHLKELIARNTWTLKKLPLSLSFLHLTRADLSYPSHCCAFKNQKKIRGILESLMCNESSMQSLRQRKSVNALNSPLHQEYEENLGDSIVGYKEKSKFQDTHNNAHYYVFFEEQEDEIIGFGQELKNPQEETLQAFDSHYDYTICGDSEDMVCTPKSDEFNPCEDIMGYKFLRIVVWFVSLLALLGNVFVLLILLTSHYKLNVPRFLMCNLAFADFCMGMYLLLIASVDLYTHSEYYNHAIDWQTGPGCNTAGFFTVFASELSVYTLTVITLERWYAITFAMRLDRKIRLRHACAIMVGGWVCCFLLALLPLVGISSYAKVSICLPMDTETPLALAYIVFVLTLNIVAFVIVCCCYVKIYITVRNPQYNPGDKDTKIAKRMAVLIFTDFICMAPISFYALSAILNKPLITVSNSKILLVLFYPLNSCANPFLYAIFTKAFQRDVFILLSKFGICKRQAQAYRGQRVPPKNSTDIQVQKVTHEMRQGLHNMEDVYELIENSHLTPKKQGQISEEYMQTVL
How it was run: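 TSHR-HEK293 cells in agonist mode, 30 min room-temperature step, then cAMP measured by competitive HTRF (cAMP-d2 with anti-cAMP cryptate) after 1 h at room temperature. Tested at 15 concentrations in triplicate.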

[9] = qHTS assay to identify small molecule agonists of the hypoxia (HIF-1) signaling pathway - cell viability counter screen (AID 1224844; calls by dose curve; also: nearly all actives have a fitted effect of over 50% in size; also: potency is read from the fitted curve at half-maximal effect)
How it was run: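 Tox21 10K compounds were added to HRE-bla ME-180 cells (0.5% dialyzed FBS) and incubated 17 hrs at 37C; ATP-based CellTiter-Glo luminescence then reported cell viability in the same wells.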

[10] = qHTS assay to identify small molecule agonists of the estrogen related receptor signaling pathway with the pleiotropic PPARgamma coactivator (PGC) from Tox21 10K library (AID 1224842); also: nearly all actives have a fitted effect of over 15% in size; also: potency is read from the fitted curve at half-maximal effect
How it was run: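 PGC/ERR reporter cell line, 2,000 cells per well, incubated 6 h at 37 C before 23 nL compound in DMSO was added. After 18 h at 37 C, One-Glo luminescence read following 30 min at room temperature.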

SMILES	Potency [1]	Potency [2]	Potency [3]	Potency [4]	Potency [5]	Potency [6]	Potency [7]	outcome [8]	Potency [9]	Potency [10]
NC(=O)NC1NC(=O)NC1=O (stereo not drawn)	inactive	inactive	inactive	inactive	inactive	inactive	inactive	inactive	inactive	–
O=C(c1ccccc1)C(O)c1ccccc1 (stereo not drawn)	inactive	inactive	inactive	inactive	inactive	–	inactive	inactive	inactive	–
CC(=O)NS(=O)(=O)c1ccc(N)cc1	inactive	inactive	inactive	inactive	inactive	inactive	inactive	–	inactive	–
O=C(O)CCCCCCCC(=O)O	inactive	inactive	inactive	inactive	inactive	inactive	inactive	inactive	inactive	–
OCCc1ccccc1	inactive	inactive	inactive	inactive	–	–	inactive	inactive	inactive	–
CC(O)CO (stereo not drawn)	inactive	inactive	inactive	inactive	–	–	inactive	inactive	inactive	inactive
Oc1ccc(/C=C/c2cc(O)cc(O)c2)cc1	21.9 µM (active) and 21.7 µM (active) and 26.6 µM (active)	–	inactive	inactive	inactive	19.5 µM (active) and 21.7 µM (active) and 29.8 µM (active)	inactive	inactive	inactive	5.5 µM (active) and 4.86 µM (active) and 10.6 µM (active)
N=C(N)c1ccc(OCCCCCOc2ccc(C(=N)N)cc2)cc1	inactive	inactive	inactive	–	–	–	inactive	inactive	inactive	–
Nc1ccc(S(=O)(=O)c2ccc(N)cc2)cc1	inactive	inactive	inactive	inactive	–	–	inactive	inactive	inactive	–
O=C(C1CCCCC1)N1CC(=O)N2CCc3ccccc3C2C1 (stereo not drawn)	–	inactive	inactive	inactive	–	inactive	inactive	–	inactive	inactive
O=C(O)c1cccc([N+](=O)[O-])c1	inactive	inactive	inactive	inactive	–	–	inactive	–	inactive	–
Cn1cc[nH]c1=S	inactive	inactive	inactive	inactive	–	inactive	inactive	inactive	inactive	–
COc1c2occc2cc2ccc(=O)oc12	inactive	–	inactive	inactive	–	–	inactive	inactive	inactive	–
O=C(O)c1cccnc1	inactive	–	inactive	inactive	inactive	inactive	inactive	inactive	inactive	–
c1ccc2[nH]ccc2c1	26.9 µM (active) and inactive	inactive	–	–	–	–	8.49 µM (active) and inactive	inactive	17.1 µM (active) and inactive	inactive
CCCN(CCC)S(=O)(=O)c1ccc(C(=O)O)cc1	inactive	inactive	inactive	inactive	–	–	inactive	inactive	inactive	inactive
COC(=O)[C@H](Cc1ccccc1)NC(=O)[C@@H](N)CC(=O)O (H-Asp-Phe-OMe)	inactive	inactive	inactive	inactive	–	–	inactive	inactive	inactive	–
Cc1ccc(O)cc1	inactive	inactive	–	–	–	–	inactive	inactive	inactive	–
OC(Cn1cncn1)(Cn1cncn1)c1ccc(F)cc1F	inactive	inactive	inactive	inactive	–	–	inactive	inactive	inactive	–
NS(=O)(=O)c1cc(C(=O)O)c(NCc2ccco2)cc1Cl	inactive	inactive	inactive	inactive	–	–	inactive	inactive	inactive	inactive
O=C(O)CS	inactive	inactive	inactive	inactive	–	–	inactive	–	inactive	–

SMILES	Potency [1]	Potency [2]	Potency [3]	Potency [4]	Potency [5]	Potency [6]	Potency [7]	outcome [8]	Potency [9]	Potency [10]
O=C(c1ccccc1)c1ccccc1	inactive	–	inactive	inactive	–	–	inactive	–	inactive	–
O=C(O)CCCCC(=O)O	inactive	inactive	inactive	inactive	–	–	inactive	inactive	inactive	–
Cc1ccc(C)c(OCCCC(C)(C)C(=O)O)c1	inactive	inactive	inactive	inactive	–	–	inactive	inactive	inactive	–
Nc1ccc(S(=O)(=O)Nc2nccs2)cc1	inactive	inactive	inactive	inactive	–	–	inactive	inactive	inactive	inactive
CCCC(CCC)C(=O)O	inactive	inactive	inactive	inactive	–	–	inactive	inactive	inactive	–
CC(=O)OCC(COC(C)=O)OC(C)=O	inactive	inactive	inactive	inactive	–	–	inactive	inactive	inactive	inactive
CCOc1ccc(NC(=O)CC(C)O)cc1 (stereo not drawn)	inactive	inactive	inactive	inactive	–	–	inactive	inactive	inactive	–
Nc1ccn([C@H]2CC[C@@H](CO)O2)c(=O)n1	inactive	inactive	inactive	inactive	–	–	inactive	inactive	inactive	–
O=C(O)C(=O)O	inactive	inactive	inactive	inactive	–	–	inactive	inactive	inactive	–
CCCNC(=O)NS(=O)(=O)c1ccc(Cl)cc1	inactive	inactive	inactive	inactive	–	–	inactive	inactive	inactive	–
O=C(O)/C=C\C(=O)O	–	inactive	inactive	inactive	inactive	–	–	inactive	inactive	–
Cn1c(=O)c2[nH]cnc2n(C)c1=O	inactive	inactive	inactive	inactive	–	–	inactive	inactive	inactive	–
O=NO	inactive	–	inactive	inactive	inactive	inactive	inactive	inactive	inactive	–
O=C(O)c1cc(N=Nc2ccc(S(=O)(=O)Nc3ccccn3)cc2)ccc1O	27.4 µM (active) and 27.3 µM (active) and 23.7 µM (active)	71.3 µM (active) and inactive	–	–	–	–	30.7 µM (active) and inactive	inactive	inactive	–
Cc1cn([C@H]2C[C@H](N=[N+]=[N-])[C@@H](CO)O2)c(=O)[nH]c1=O	inactive	inactive	inactive	inactive	–	–	inactive	–	inactive	inactive
CCCC(O)C(CC)CO (stereo not drawn)	inactive	inactive	inactive	inactive	–	–	inactive	–	inactive	–
NC(=O)c1ccccc1O	inactive	inactive	inactive	inactive	–	–	inactive	inactive	inactive	–
Nc1ccc(O)c(C(=O)O)c1	inactive	–	inactive	inactive	inactive	inactive	inactive	inactive	inactive	inactive
CNC[C@H](O)c1cccc(O)c1	inactive	–	inactive	inactive	inactive	inactive	inactive	–	inactive	–
O=S(=O)(O)NC1CCCCC1	inactive	–	inactive	inactive	inactive	inactive	inactive	inactive	inactive	–
